Experimental data reported in ChEMBL document CHEMBL3988442, “University of Dundee, Small-Polar-MMV Screening Library” (2021).
For some of these results: Measured potencies and affinities stand elsewhere.

How the values were obtained:
Parameters in all cases: scale not given: direction of the effect not stated beside the values
[1] = biological target: Protein translocase subunit SecA (Escherichia coli (strain K12)) (UniProt P10408); assay: Assay to Identify E. coli SecA ATPase Inhibitors; format: functional; conditions: 30 µM
Chain of Protein translocase subunit SecA (Escherichia coli (strain K12)) (P10408 whole entry): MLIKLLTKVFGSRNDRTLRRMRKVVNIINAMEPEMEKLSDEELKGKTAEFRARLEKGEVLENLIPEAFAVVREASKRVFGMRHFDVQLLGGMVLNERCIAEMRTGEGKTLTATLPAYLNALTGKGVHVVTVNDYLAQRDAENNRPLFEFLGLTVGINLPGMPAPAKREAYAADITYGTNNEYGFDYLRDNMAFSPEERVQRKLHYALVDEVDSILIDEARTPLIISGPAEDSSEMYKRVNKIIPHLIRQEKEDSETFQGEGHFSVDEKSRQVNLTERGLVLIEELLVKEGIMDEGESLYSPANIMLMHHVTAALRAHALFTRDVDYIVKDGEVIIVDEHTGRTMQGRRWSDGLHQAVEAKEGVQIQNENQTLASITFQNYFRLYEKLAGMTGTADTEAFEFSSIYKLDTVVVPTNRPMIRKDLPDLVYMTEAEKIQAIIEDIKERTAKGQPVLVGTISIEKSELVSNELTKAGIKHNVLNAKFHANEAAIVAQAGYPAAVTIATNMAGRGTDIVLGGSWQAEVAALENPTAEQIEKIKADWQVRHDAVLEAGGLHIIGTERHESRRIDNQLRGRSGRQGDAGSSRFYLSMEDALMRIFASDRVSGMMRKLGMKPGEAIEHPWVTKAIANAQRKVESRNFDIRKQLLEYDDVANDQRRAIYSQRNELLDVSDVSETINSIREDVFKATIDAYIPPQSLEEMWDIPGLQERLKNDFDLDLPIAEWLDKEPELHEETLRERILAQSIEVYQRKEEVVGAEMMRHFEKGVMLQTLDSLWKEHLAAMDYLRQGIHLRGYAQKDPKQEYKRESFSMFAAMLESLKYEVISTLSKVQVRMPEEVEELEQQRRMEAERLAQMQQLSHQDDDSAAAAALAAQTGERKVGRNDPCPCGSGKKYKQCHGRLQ

[2] = biological target: T1, Ubiquitin-activating enzyme e1, putative (Leishmania donovani (strain BPK282A1)) (UniProt E9BSI1); assay: Leishmania donovani Ubiquitin Activating Enzyme (LdE1); format: functional; conditions: 30 µM
T1 sequence (whole entry): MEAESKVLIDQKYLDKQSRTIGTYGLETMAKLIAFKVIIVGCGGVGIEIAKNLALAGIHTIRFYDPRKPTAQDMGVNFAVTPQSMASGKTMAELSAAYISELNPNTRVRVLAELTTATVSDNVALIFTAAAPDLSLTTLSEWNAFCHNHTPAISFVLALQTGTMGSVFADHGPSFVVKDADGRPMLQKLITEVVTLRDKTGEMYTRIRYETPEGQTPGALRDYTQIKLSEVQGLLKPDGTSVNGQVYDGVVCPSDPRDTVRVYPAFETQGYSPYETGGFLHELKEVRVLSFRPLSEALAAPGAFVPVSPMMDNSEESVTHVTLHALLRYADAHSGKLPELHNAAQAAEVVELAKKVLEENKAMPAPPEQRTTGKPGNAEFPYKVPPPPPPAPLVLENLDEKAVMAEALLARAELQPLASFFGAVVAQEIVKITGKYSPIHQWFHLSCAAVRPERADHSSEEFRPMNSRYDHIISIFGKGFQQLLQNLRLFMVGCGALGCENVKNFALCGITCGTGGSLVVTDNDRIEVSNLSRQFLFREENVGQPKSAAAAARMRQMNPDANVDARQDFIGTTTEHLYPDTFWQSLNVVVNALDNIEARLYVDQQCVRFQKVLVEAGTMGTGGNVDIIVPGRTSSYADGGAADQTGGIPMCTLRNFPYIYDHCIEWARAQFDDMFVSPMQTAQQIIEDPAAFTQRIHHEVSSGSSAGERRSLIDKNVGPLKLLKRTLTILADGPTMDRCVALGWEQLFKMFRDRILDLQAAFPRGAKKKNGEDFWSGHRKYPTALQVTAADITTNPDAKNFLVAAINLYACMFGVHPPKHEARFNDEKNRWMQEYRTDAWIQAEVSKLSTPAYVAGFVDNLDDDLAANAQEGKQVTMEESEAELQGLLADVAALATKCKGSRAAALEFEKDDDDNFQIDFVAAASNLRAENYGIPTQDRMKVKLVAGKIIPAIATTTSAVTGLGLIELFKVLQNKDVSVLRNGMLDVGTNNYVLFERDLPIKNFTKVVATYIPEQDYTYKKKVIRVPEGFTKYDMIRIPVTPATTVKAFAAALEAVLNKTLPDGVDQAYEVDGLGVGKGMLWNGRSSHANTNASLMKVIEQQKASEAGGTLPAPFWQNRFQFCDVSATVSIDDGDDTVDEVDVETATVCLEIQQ

[3] = biological target: AMP-activated protein kinase, AMPK (Homo sapiens) (UniProt P54646+O43741+P54619+Q9UGJ0+Q9Y478+Q13131+Q9UGI9); assay: AMP-dependent Kinase enzyme assay. An in vitro enzyme assay that detects ADP turnover that is directly proportional to AMPK activity. This uses naive AMPK that is activated during the assay with MK-8722; format: functional; conditions: 30 µM
[4] = biological target: Sialic acid-binding Ig-like lectin 9 (Homo sapiens) (UniProt Q9Y336); assay: Hs-Siglec9 ALPHAscreen SOP 20170721; conditions: 10 µM
Chain of Sialic acid-binding Ig-like lectin 9 (Homo sapiens) (Q9Y336 whole entry): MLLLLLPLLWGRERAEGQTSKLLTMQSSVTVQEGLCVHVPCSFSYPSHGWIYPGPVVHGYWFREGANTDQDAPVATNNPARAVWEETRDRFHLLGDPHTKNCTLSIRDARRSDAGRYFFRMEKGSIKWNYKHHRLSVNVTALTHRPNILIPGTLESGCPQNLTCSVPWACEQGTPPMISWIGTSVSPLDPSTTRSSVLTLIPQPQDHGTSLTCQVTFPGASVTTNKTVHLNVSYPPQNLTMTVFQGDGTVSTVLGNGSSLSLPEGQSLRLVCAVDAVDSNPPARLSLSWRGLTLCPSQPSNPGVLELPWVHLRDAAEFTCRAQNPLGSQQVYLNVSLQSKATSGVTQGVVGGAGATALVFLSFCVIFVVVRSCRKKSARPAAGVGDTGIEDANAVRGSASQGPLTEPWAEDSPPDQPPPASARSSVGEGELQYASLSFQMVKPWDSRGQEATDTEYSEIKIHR

[5] = system: Trypanosoma cruzi; assay: Trypanosoma cruzi phosphomannomutase and mannose-1-phosphate guanylyltransferase assay; format: functional; conditions: 10 µM
[6] = biological target: T2, Arginase-2, mitochondrial (Homo sapiens) (UniProt P78540); assay: in vitro enzyme assay to detect the production of urea directly proportional to the activity of Arginase II; format: functional; conditions: 33.3 µM; further: in the data most compounds retested in dose-response had high values
T2 sequence (whole entry): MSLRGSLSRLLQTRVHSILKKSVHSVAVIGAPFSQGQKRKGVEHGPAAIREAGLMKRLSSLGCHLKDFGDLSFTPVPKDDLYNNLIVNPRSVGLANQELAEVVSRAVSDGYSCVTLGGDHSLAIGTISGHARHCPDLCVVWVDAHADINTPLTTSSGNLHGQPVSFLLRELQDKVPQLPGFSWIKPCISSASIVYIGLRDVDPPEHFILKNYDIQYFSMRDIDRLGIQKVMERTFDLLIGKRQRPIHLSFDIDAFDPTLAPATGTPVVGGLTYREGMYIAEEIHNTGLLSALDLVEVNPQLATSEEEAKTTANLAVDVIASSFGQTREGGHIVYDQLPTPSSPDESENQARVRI

[7] = biological target: T3, Proteasome subunit beta (Trypanosoma cruzi) (UniProt O96673); assay: Trypanosoma cruzi proteasome chymotrypsin-like activity (TcProtChymo) assay.; further: in the data most compounds retested in dose-response had high values; format: functional; conditions: 9.37 µM
T3 sequence (whole entry): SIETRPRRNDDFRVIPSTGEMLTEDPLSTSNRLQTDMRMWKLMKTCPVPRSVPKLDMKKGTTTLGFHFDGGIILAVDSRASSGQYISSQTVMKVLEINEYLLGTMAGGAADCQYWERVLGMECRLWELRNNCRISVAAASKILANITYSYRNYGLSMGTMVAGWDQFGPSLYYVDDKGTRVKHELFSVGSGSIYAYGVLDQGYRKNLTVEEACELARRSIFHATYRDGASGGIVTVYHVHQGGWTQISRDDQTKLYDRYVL

[8] = species: Homo sapiens; assay: To identify inhibition of the IFN signalling (Jak-Stat) pathway via expression of an eGFP reporter gene under the control of an IFN-stimulated response element (ISRE) containing MxA promoter.; format: functional; conditions: 30 µM
[9] = biological target: T4, Tyrosyl-tRNA synthetase, putative (Trypanosoma cruzi (strain CL Brener)) (UniProt Q4DSP6); assay: Trypanosoma cruzi tyrosyl tRNA synthetase (TcYRS) _High Tyrosine SOP; format: functional; conditions: 30 µM; further: in the data most compounds retested in dose-response had high values
T4 sequence (whole entry): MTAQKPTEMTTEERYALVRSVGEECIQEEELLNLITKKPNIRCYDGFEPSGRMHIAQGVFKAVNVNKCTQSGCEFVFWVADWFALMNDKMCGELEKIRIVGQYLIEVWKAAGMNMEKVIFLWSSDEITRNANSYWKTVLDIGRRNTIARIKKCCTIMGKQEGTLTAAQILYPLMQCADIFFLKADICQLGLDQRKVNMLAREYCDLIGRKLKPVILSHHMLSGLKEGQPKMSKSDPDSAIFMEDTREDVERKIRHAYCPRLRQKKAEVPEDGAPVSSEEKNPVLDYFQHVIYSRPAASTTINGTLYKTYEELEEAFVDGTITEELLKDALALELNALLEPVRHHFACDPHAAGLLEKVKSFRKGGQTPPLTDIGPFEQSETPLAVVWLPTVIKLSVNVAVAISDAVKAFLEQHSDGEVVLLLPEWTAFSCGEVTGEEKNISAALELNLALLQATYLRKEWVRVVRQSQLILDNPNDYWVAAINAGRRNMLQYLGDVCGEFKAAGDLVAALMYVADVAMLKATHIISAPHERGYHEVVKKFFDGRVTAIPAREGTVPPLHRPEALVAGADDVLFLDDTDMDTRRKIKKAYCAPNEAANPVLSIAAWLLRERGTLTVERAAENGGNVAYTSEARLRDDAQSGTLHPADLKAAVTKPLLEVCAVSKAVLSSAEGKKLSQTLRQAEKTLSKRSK

[10] = biological target: T4, Tyrosyl-tRNA synthetase, putative (Trypanosoma cruzi (strain CL Brener)); assay: Trypanosoma cruzi tyrosyl tRNA synthetase (TcYRS) SOP; format: functional; conditions: 30 µM
[11] = biological target: Chromo domain-containing protein 1 (Saccharomyces cerevisiae (strain ATCC 204508 / S288c) (Baker's yeast)) (UniProt P32657); assay: ScCHD-1 Enzyme Inhibition Assay; format: functional; conditions: 30 µM; further: in the data most compounds retested in dose-response had high values
Chain of Chromo domain-containing protein 1 (Saccharomyces cerevisiae (strain ATCC 204508 / S288c) (Baker's yeast)) (P32657 whole entry, the tested form may be a part): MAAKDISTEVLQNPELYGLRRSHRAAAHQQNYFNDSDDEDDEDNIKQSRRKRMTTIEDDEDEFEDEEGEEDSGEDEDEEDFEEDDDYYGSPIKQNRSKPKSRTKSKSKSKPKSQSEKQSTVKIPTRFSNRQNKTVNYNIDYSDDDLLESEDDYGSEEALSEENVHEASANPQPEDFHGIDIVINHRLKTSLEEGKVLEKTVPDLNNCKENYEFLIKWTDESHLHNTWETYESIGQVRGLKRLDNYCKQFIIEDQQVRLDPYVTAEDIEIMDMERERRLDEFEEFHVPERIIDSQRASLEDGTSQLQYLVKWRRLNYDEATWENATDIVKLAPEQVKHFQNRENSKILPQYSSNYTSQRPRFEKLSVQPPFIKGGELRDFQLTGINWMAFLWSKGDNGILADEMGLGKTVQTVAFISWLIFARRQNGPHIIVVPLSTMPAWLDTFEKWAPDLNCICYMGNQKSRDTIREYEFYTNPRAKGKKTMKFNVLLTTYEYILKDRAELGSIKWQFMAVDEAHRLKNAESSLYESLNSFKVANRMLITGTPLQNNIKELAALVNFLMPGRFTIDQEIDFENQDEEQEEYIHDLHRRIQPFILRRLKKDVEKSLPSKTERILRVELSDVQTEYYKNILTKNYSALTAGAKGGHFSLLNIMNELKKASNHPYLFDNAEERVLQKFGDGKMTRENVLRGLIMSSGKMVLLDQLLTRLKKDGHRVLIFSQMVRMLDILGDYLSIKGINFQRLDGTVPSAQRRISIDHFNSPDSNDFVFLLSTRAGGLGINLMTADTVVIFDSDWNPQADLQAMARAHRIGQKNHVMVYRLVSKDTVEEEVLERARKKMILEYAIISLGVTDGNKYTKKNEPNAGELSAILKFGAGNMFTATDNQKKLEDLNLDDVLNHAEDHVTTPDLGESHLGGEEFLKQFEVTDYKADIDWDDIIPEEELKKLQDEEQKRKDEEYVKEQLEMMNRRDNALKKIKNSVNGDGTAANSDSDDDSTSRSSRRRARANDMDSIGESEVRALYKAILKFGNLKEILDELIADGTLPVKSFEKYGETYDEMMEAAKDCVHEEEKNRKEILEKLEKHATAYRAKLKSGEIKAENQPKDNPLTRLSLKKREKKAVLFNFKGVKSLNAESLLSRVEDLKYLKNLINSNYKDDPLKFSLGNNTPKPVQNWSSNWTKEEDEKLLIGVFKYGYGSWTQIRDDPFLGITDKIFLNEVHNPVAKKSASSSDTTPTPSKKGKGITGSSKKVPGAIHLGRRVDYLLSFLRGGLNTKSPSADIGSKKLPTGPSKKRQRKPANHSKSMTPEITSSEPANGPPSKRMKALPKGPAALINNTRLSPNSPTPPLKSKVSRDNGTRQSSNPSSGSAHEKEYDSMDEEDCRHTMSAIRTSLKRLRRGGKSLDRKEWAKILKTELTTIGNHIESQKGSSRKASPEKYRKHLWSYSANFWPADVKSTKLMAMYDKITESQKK

Row | SMILES | Percent Effect [1] [%] | Percent Effect [2] [%] | Percent Effect [3] [%] | Percent Effect [4] [%] | Percent Effect [5] [%] | Percent Effect [6] [%] | Percent Effect [7] [%] | Percent Effect [8] [%] | Percent Effect [9] [%] | Percent Effect [10] [%] | Percent Effect [11] [%]
1 | O=C(Nc1cccc(CN2CCOC2=O)c1)N1CCSCC1 | -1.53 | 12.5 | -15.6 | 9.65 | 2.04 | 3.09 | 23.3 | -2.05 | 8.42 | 15.4 | 83.9
2 | CC(C)(C)c1nc(CN2CCCC2Cn2cccn2)no1 (stereo not drawn) | -1.54 | 26 | -0.88 | -2.85 | 2.81 | 6.41 | 17.7 | 18.5 | 12.6 | 26.8 | -9.21
3 | CCN(Cc1nc2c(cnn2C)c(=O)[nH]1)c1cccc(Cl)c1 | -2.52 | 10.4 | 4.11 | -5.62 | 1.27 | 0.632 | 14.3 | 16.2 | 1.91 | 14.1 | -9.43
4 | Cc1csc2c(N3CCC(NCCCc4ccncc4)CC3)ncnc12 | -0.362 | 2.6 | 5.76 | 17.7 | -1.08 | -1.38 | 6.49 | -3.09 | 7.53 | 11.1 | -2.5
5 | CC(C)NC(=O)C1CN(C(=O)c2ccc(F)cc2)CC12CCOCC2 (stereo not drawn) | -0.326 | 6.67 | 1.28 | -10.8 | -11.8 | -7.22 | 17.4 | -8.73 | 1.06 | 2.56 | -10.5
6 | CC(Cn1cccn1)NC(=O)N(C)Cc1ccc(Cl)s1 (stereo not drawn) | -7.83 | 2.53 | -3.14 | 9.63 | 7.27 | -8.37 | 0.409 | 2.27 | -1.48 | 3.8 | -2.46
7 | CC(=O)c1cccc(OCCCC(=O)N(C)Cc2ccccn2)c1 | 0.239 | 0 | -2.92 | 15.9 | 4.25 | 2.86 | 10.5 | -7.21 | -0.529 | 4.88 | -9.86
8 | CC(=O)N1CCN(C(=O)CCCc2nc(C(C)C)no2)CC1 | -1.74 | 15.2 | 2.62 | -11.8 | -10.1 | 4.56 | 8.44 | 37.4 | -0.493 | -1.27 | -5.47
